The record followed here is PubChem BioAssay.

Experiment [1] can be described thus: yeast TOR pathway RPL19A-GFP modulators, primary screen, cell-based, S. cerevisiae, multiplex flow cytometry (AID 1862; in the data active = percent of DMSO control GFP below about 86%;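 note: lower values mimic rapamycin by blocking the RPL19A rise seen in DMSO cells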). Conditions: S. cerevisiae RPL19A-GFP strain, flow cytometry fluorescence, 3 h; at 10 µM; stronger effect = lower value.
Experiment [2] is described as follows: modulators of MEP2-GFP levels in yeast, primary screen, S. cerevisiae, multiplex flow cytometry (AID 1867;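 active = GFP response, as percent of the DMSO control, above the screen-wide mean plus 3 SD, about 139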;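 note: median GFP channel fluorescence of barcode-gated MEP2-GFP cells measured by flow cytometry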). Conditions: S. cerevisiae MEP2-GFP strain, 3 h, at 10 µM, stronger effect = higher value, 100% means same as DMSO wells.
Experiment [3] in a line: modulators of CIT2-GFP expression in yeast, primary screen, S. cerevisiae, GFP fusion, multiplex flow cytometry (AID 1870).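 Note: barcoded CIT2-GFP strain pooled with four other GFP strains with rapamycin as positive control; median GFP fluorescence per well over plate mean of DMSO wells so 100% = DMSO.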 Conditions: 3 h, at 10 µM, stronger effect = higher value. For orientation: In flow cytometry, cells or beads pass a laser one at a time.
Experiment [4] is described as follows: modulators of LAP4-GFP expression in yeast, primary screen, S. cerevisiae, multiplex flow cytometry (AID 1873;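 active = GFP signal, as percent of the solvent control, above the screen mean plus 3 SD, about 149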). Conditions: 3 h, at 10 µM, stronger effect = higher value.
The nature of experiment [5]: modulators of AGP1-GFP expression in yeast TOR pathway, primary screen, cell-based, multiplex flow cytometry, S. cerevisiae (AID 1887;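 active = GFP signal above the screen-wide mean plus 3 SD, that is over about 124.5% of the solvent control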;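 note: AGP1-GFP fusion strain of S. cerevisiae within a five-strain barcoded multiplex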). Conditions: 3 h, at 10 µM, stronger effect = higher value.
A short description of experiment [6]: inhibitors of CD8+ T cell-vesicle binding, pilot screen, LFA-1/ICAM-1 modulator project, MLPCN validation set, flow cytometry (AID 2523;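 active = response below a set limit, under 55% cells CD8-positive and vesicle-bound, and CD8 cells' 90th-percentile brightness under 279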;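 for vesicle binding response: mean PE anti-B7-1 fluorescence of CD8+ cells relative to row control; 100% = QL9-loaded vesicles with DMSO vehicle in the same plate row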). Conditions: 2C mouse CD8+ T cells, at 7 µM, stronger effect = lower value; double positive events: measured here: CD8+/vesicle+ event percentage.
Experiment [7] deals with Integrin beta-1 (Homo sapiens) + Integrin alpha-4 (Homo sapiens) (UniProt P13612+P05556). Kind of experiment: inhibition of HUTS-21 binding to VLA-4, pilot screen, VLA-4 allosteric modulator project, U937 cells, HUTS-21 mAb, flow cytometry, validation set (AID 2674;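 active = inhibition above 50%, about 3 SD of the validation set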;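 note: antibody binding induced by the VLA-4 ligand LDV present at three times its Kd; 0% = LDV ligand with antibody and no compound and 100% = antibody without LDV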). Conditions: HUTS-21 LIBS mAb binding, at 6.7 µM, stronger effect = higher value, binding induced by LDV ligand.
A short description of experiment [8]: superoxide lowering in aged yeast cells, pilot screen, validation compound set (AID 2706;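 active = superoxide response below 65% of plate, a cut near 3 SD across the whole screen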;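 note: yeast exposed to compound for one week at 30 degrees C before staining; 100% = mean of all compound wells on the same plate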). Conditions: S. cerevisiae aging, superoxide DHE fluorescence; at 10 µM; stronger effect = lower value.
The target in experiment [9] is Beta-adrenergic receptor kinase 1 (Homo sapiens) (UniProt P25098). Kind of experiment: GRK2 binders displacing RNA aptamer, biochemical, validation, human GRK2, bead flow cytometry (AID 488806;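 active = aptamer binding inhibition above 30%, about 3 SD of noise from non-fluorescent compounds; inactive = inhibition at or below 30%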). Conditions: bead-bound GRK2, FAM-aptamer displacement, at 10 µM, stronger effect = higher value.
The target of experiment [10] is Beta-2 adrenergic receptor (Homo sapiens) (UniProt P07550). Kind of experiment: beta2AR agonists driving receptor internalization, pilot screen, cell-based, FAP fluorogen, flow cytometry, validation set (AID 504459;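 active = percent response above 42, roughly 3 SD of non-fluorescent test compounds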;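 note: agonist-driven loss of surface beta2AR via internalization measured by FAP dye flow cytometry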). Conditions: Am2.2-beta2AR cells, FAP surface receptor flow cytometry; at 10 µM; stronger effect = higher value.
Experiment [11] has as its target AP-2 complex subunit beta (Homo sapiens) (UniProt P63010). As to the kind of experiment: inhibitors of arrestin peptide binding to AP2, pilot screen, biochemical, validation set, GST-AP2 beads, flow cytometry (AID 504541;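 active = inhibition above 54%, about 3 SD of non-fluorescent compounds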;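 note: AP2 carries R879A mutation and is captured from E. coli lysate; bead-bound FITC arrestin peptide fluorescence measuring arrestin peptide binding to AP2; 0% = DMSO wells and 100% = excess unlabeled arrestin peptide control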). Conditions: FITC arrestin peptide, at 10 µM, stronger effect = higher value, AP2 beta2 appendage fragment, R879A mutant.
The nature of experiment [12]: yeast V-ATPase proton transport modulators, S. cerevisiae, pHLuorin, HTS validation (AID 504600; in the data active = response above about 15%;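 note: plate controls were DMSO for no effect and reference compound for full effect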). Conditions: S. cerevisiae pHLuorin cytosolic pH, at 10 µM, stronger effect = higher value.
Experiment [13] deals with anti-desmoglein-3 scFv antibody binding to human DSG3. As to the kind of experiment: inhibitors of anti-DSG3 scFv binding to DSG3, pilot screen, biochemical, validation compound set, bead-based, flow cytometry (AID 588368;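 active = binding below the plate cutoff, the plate median minus 3 SD, with a reading above zero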;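 note: signal is the median channel fluorescence of bead-bound GFP antibody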). Conditions: Protein G beads, DSG3-Fc, scFv-GFP binding, at 10 µM, stronger effect = lower value.
Experiment [14] can be described thus: inhibitors of fungal efflux pumps CDR1, CDR2, MDR1, pilot screen, validation compound set, multiplex, phenotypic (AID 588506;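 active = efflux inhibition above 0.42, the validation set average plus 4 SD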;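 note: Nile Red retained in cells so higher fluorescence means more efflux inhibition; 0 = negative control wells and 1 = enniatin B 25 µM full block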). Conditions: S. cerevisiae pump-expressing triplex, Nile Red efflux flow cytometry; at 10 µM; stronger effect = higher value; the pumps come from Candida albicans.
In experiment [15] the target is ATP-binding cassette sub-family B member 6 (Homo sapiens) (UniProt Q9NP58). Kind of experiment: ABCB6 transporter inhibitors, pilot screen, K562-ABCB6 cells, flow cytometry, validation set (AID 588550;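 active = inhibition above the screen-wide mean plus 3 SD, about 51%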;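 note: 0% = DMSO wells and 100% = benzethonium chloride 70 µM positive control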). Conditions: K562-ABCB6 porphyrin accumulation, 1 h, at 10 µM, stronger effect = higher value.
Experiment [16] is described as follows: promoters of myeloid differentiation in arrested cells, primary screen, cell-based, GFP/MAC1 double positive, flow cytometry, validation set (AID 588685;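 active = differentiation response of at least 50%, scaled between solvent and reference control, from cells with both markers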;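 note: compound exposure lasts four days before antibody staining and flow analysis; 0% = DMSO wells and 100% = 5 µM fulvestrant positive control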). Conditions: ER-HoxA9 marrow cells, stronger effect = higher value, normalized: vehicle 0, fulvestrant 100.

Results filed as inconclusive are left out. Activity calls are given as the source filed them.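 Rule for the calls, unless noted: active = percent response above a set limit, the screen-wide mean plus 3 SD (cut at about 130% in these data); inactive = the rest.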

ATP-binding cassette sub-family B member 6 (Homo sapiens), sequence (Q9NP58 whole entry, looked up): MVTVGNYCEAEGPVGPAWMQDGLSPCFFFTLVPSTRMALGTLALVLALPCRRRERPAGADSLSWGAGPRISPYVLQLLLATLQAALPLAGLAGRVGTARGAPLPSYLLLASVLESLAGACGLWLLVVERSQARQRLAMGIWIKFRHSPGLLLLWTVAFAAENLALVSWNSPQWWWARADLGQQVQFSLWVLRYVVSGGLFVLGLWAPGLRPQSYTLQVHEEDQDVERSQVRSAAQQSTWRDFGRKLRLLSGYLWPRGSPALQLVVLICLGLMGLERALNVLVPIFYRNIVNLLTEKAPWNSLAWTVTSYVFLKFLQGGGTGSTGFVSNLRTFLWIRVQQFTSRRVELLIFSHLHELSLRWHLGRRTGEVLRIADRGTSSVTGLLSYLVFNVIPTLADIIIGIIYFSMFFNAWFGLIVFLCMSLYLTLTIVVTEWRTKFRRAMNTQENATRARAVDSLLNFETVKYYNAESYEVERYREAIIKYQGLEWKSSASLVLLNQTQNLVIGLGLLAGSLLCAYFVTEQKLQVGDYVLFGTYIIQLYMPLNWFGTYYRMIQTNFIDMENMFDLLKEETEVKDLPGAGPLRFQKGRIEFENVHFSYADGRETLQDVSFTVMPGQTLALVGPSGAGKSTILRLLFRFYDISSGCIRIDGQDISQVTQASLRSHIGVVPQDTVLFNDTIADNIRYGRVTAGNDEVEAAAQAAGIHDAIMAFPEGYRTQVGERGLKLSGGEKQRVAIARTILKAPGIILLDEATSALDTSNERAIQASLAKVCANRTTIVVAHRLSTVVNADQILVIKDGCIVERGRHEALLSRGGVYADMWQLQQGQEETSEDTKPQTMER
Beta-adrenergic receptor kinase 1 (Homo sapiens), sequence (P25098 whole entry, looked up): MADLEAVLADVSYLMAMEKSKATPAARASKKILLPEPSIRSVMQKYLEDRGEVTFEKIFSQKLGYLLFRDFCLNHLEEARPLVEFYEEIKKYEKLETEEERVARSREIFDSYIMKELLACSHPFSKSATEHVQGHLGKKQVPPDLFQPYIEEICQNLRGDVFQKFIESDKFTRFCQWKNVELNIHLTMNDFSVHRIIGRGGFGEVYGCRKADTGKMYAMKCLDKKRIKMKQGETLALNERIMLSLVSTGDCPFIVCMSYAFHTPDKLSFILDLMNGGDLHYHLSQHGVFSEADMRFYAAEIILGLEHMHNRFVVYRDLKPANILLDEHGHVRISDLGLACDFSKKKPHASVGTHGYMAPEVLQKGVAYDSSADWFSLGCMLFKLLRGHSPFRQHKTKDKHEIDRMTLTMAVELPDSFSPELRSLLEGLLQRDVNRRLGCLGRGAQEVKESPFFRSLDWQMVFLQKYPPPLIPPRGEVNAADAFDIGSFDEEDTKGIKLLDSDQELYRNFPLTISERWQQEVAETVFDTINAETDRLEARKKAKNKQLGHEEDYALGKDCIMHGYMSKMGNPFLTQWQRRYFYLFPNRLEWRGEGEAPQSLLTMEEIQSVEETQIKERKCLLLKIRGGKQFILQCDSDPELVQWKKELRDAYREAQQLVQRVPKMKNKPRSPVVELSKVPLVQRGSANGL
Beta-2 adrenergic receptor (Homo sapiens), sequence (P07550 whole entry, looked up): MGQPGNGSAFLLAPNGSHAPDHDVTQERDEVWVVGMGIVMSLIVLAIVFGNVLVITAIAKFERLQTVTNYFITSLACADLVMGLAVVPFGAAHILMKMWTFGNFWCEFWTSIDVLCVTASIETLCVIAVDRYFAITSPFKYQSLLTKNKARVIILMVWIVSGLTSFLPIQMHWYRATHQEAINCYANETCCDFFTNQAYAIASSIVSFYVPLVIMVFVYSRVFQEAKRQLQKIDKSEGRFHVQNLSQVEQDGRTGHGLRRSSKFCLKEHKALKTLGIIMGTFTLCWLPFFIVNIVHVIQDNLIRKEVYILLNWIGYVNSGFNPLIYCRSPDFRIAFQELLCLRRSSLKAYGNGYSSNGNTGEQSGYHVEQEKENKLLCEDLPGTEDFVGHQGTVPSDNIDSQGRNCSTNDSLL
AP-2 complex subunit beta (Homo sapiens), sequence (P63010 whole entry, looked up, the tested form may be a part, one chain of several): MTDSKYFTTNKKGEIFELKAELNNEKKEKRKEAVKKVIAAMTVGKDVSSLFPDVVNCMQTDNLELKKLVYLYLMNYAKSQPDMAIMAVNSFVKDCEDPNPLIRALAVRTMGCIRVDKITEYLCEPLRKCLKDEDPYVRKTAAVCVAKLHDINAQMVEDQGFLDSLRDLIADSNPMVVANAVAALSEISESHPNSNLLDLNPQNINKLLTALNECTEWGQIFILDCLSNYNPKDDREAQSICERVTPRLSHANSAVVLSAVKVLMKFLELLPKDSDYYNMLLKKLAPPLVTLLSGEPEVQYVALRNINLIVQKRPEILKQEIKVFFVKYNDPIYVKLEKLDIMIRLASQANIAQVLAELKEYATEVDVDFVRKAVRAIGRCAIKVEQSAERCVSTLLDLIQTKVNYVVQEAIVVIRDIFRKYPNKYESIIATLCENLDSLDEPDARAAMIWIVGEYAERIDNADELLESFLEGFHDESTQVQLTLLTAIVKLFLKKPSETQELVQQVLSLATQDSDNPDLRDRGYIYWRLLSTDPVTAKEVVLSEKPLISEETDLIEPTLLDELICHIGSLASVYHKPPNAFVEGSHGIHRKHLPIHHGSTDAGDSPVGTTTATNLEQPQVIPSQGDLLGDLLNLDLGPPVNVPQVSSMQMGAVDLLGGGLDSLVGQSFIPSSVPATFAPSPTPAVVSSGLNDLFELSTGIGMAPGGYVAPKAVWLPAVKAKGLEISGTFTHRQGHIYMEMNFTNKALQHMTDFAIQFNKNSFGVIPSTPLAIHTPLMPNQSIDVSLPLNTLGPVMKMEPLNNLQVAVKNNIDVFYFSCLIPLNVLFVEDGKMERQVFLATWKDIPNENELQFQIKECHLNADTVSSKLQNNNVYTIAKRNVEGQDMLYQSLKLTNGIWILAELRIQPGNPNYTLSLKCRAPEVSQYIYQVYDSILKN
Integrin beta-1 (Homo sapiens) + Integrin alpha-4 (Homo sapiens), sequence (P05556 whole entry, looked up): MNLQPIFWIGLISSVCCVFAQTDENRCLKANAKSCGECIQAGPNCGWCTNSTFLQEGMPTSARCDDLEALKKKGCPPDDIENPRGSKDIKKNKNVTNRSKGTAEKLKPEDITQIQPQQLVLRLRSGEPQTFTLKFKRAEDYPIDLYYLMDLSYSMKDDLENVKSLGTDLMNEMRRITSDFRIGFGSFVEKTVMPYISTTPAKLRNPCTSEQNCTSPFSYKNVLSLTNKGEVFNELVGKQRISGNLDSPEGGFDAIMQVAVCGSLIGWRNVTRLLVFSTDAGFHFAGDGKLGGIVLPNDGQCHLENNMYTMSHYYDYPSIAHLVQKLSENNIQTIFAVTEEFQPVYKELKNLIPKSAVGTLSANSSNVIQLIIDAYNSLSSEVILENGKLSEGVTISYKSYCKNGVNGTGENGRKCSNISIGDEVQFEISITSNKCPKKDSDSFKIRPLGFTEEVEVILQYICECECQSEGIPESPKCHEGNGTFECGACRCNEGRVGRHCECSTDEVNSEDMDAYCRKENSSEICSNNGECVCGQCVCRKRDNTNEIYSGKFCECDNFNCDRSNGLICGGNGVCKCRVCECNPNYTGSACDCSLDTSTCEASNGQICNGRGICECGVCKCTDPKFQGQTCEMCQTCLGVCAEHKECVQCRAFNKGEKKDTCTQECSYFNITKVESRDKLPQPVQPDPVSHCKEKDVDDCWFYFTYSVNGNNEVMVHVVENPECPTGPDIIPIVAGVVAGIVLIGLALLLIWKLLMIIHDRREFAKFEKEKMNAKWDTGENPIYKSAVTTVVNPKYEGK
Integrin beta-1 (Homo sapiens) + Integrin alpha-4 (Homo sapiens), sequence (P13612 whole entry, looked up): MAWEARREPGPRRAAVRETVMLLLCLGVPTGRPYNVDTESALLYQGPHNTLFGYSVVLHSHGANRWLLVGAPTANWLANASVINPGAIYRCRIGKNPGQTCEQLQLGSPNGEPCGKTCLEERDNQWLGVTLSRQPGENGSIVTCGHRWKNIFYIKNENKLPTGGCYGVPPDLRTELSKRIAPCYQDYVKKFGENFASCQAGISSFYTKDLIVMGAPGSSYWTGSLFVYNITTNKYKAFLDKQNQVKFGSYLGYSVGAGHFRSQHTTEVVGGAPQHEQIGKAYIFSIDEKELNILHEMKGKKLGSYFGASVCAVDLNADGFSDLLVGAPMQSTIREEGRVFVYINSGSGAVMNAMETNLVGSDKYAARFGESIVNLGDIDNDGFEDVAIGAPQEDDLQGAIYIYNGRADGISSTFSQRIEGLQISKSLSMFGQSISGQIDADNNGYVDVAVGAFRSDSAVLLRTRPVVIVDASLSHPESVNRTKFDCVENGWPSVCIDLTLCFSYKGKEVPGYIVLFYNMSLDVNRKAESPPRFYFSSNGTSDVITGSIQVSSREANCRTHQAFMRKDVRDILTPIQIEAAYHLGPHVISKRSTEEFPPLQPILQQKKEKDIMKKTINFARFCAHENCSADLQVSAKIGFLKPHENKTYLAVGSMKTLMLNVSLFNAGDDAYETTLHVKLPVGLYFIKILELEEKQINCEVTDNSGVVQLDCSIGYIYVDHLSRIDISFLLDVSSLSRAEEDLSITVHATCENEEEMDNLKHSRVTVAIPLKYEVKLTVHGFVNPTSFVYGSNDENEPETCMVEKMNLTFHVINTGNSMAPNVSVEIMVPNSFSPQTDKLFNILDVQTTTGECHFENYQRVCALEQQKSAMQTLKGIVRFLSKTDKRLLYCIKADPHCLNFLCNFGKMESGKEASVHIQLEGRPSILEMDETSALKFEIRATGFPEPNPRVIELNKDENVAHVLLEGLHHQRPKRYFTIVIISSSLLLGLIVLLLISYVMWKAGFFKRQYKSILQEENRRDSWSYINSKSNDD

Regarding `O=C(O)[C@@H](O)c1ccccc1`, the percent of DMSO control GFP in experiment [1] is 102% (inactive). For the same compound, the GFP response vs DMSO in experiment [2] was 106% (inactive); in experiment [4], 121% (inactive). In experiment [3], the percent response of DMSO control was 102% (inactive). In addition, the GFP response, % of DMSO in experiment [5] was 120% (inactive). Further, the double positive events in experiment [6] is 62%. Also, in experiment [6], the vesicle binding response was 168% (inactive). Besides, the inhibition (commonly the relative decrease from the control value, in per cent) in experiment [7] is 16.8% (inactive); in [11], 10.1% (inactive); in [15], 3% (inactive). Also, in [8], the superoxide response (% of plate) is 97% (inactive). Moreover, the aptamer binding inhibition in [9] is 3% (inactive). The response in [10] was -22.9% (inactive); in experiment [12], -0.22% (inactive). In experiment [13], the binding (% of control) is 106% (inactive). In addition, the efflux inhibition (fraction of control) in experiment [14] is -0.04 (inactive). Moreover, in experiment [16], the differentiation response is -11.9% (inactive).

As to `COc1ccc(CCNc2ncnc3c2[nH]c2cc(OC)c(OC)cc23)cc1OC`, the percent of DMSO control GFP in experiment [1] was 97.2% (inactive). Also, the values for the GFP response vs DMSO in experiment [2] and in experiment [4] were 126% (inactive) and 82.5% (inactive), respectively. Besides, the percent response of DMSO control in experiment [3] is 111% (inactive). Moreover, the GFP response, % of DMSO in [5] was 98.7% (inactive). This compound displayed a double positive events in experiment [6] of 64%. Besides, the vesicle binding response in experiment [6] is 178% (inactive). Besides, the inhibition in experiment [7] was 0.64% (inactive); in [11], -1.78% (inactive); in experiment [15], 10% (inactive). Also, the superoxide response (% of plate) in experiment [8] was 97.5% (inactive). Also, the aptamer binding inhibition in experiment [9] is 2% (inactive). Also, the response is 19.8% (inactive) in experiment [10] and 3.11% (inactive) in experiment [12]. Also, the binding (% of control) in experiment [13] is 101% (inactive). In addition, in experiment [14], the efflux inhibition (fraction of control) is -0.06 (inactive). Besides, in experiment [16], the differentiation response is -0.82% (inactive).

In the case of `Nc1nc(Cl)nc2c1ncn2[C@H]1C[C@H](O)[C@@H](CO)O1`, the percent of DMSO control GFP in experiment [1] is 99.2% (inactive). For the same compound, the GFP response vs DMSO in experiment [2] is 102% (inactive); in [4], 104% (inactive). Also, the percent response of DMSO control in experiment [3] is 106% (inactive). Besides, the GFP response, % of DMSO in [5] is 114% (inactive). The compound further registered a double positive events in experiment [6] of 63.3%. Also, the vesicle binding response in [6] is 225% (inactive). Besides, the inhibition in [7] is 0.59% (inactive); in experiment [11], 27.9% (inactive); in experiment [15], -1% (inactive). In addition, in experiment [8], the superoxide response (% of plate) was 86.7% (inactive). For the same compound, in [9], the aptamer binding inhibition is 7% (inactive). In addition, the response in [10] was -24.5% (inactive); in experiment [12], 2.75% (inactive). The binding (% of control) in experiment [13] was 103% (inactive). Besides, in [14], the efflux inhibition (fraction of control) was 0 (inactive). The differentiation response in [16] is -9.91% (inactive).

With `O=C(CCSc1ccccc1)N1CCCC1`, in experiment [1], the percent of DMSO control GFP was 109% (inactive). Further, the GFP response vs DMSO in [2] is 109% (inactive); in experiment [4], 104% (inactive). In experiment [3], the percent response of DMSO control was 104% (inactive). Further, the GFP response, % of DMSO in experiment [5] was 112% (inactive). The double positive events in [6] was 67.6%. Also, in experiment [6], the vesicle binding response is 193% (inactive). Also, the results for the inhibition in [7], in experiment [11] and in [15] were 3.98% (inactive), 33.8% (inactive) and 5% (inactive), respectively. The superoxide response (% of plate) in experiment [8] was 109% (inactive). In addition, the aptamer binding inhibition in experiment [9] is 5% (inactive). In addition, the response was -4.18% (inactive) in experiment [10] and -0.71% (inactive) in experiment [12]. Besides, the binding (% of control) in experiment [13] was 91.3% (inactive). In addition, the efflux inhibition (fraction of control) in experiment [14] was -0.15 (inactive). For the same compound, the differentiation response in experiment [16] is -0.36% (inactive).
